Records with an inconclusive call do not appear. More than one record can exist for a structure, and the calls need not agree. The source made the active and inactive calls. Rule for the calls: active = hit-call score of the fitted dose curve at least 0.9, where 1 is the maximum; inconclusive = response in the unintended direction; inactive = score below 0.9.
Tests used:
[1] = TOX21_p53_BLA_p2_viability: Viability Assessment in the Tox21 HCT-116 p53 Agonism Beta-lactamase Assay, Phase 2 (AID 2283591);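 note: compound exposure lasted 16 h at 37 °C; actives lower the ATP signal meaning cytotoxicity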
Outline: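 Cytotoxicity readout: CellTiter-Glo ATP luminescence, 30 min at room temperature, after the beta-lactamase read. Cells were HCT116 exposed 16 h at 37C to compounds pin-transferred at 217-fold dilution from DMSO stocks.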

[2] = target: Cellular tumor antigen p53 (Homo sapiens) (UniProt P04637); assay: TOX21_p53_BLA_p2_ratio: Tox21 HCT-116 p53 Agonism Beta-lactamase Assay, Ratio, Phase 2 (AID 2283592)
Outline: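 Cleaved-to-uncleaved substrate ratio (460 vs 530 nm) measured in HCT116 cells with an inducible beta-lactamase reporter linked to p53 activity. Compounds incubated 16 h at 37C before 2 h room-temperature CCF4-AM loading.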

[3] = TOX21_p53_BLA_p3_viability: Viability Assessment in the Tox21 HCT-116 p53 Agonism Beta-lactamase Assay, Phase 3 (AID 2283593);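 note: cells exposed to compound for 16 h before reading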
Outline: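 Cellular ATP was quantified by CellTiter-Glo luminescence, read after 30 min at room temperature. Beforehand, HCT116 cells (4000/well) received compound 5 h post-seeding, 217-fold diluted from DMSO, then incubated 16 h at 37C.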

[4] = target: Cellular tumor antigen p53 (Homo sapiens) (UniProt P04637); assay: TOX21_p53_BLA_p3_ratio: Tox21 HCT-116 p53 Agonism Beta-lactamase Assay, Ratio, Phase 3 (AID 2283596)
Outline: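 Cells were seeded at 4000/well, rested 5 h at 37C, then dosed with DMSO compound solutions (217-fold dilution) for 16 h. CCF4-AM substrate was loaded for 2 h at room temperature, and the 460/530 nm emission ratio was fitted for gain of signal versus DMSO.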

[5] = TOX21_p53_BLA_p4_viability: Viability Assessment in the Tox21 HCT-116 p53 Agonism Beta-lactamase Assay, Phase 4 (AID 2283597);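 note: hits lower the luminescence signal meaning cytotoxicity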
Outline: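 Viability is taken as cellular ATP: after 16 h compound exposure of HCT116 cells and a 2 h room-temperature CCF4-AM substrate step, CellTiter-Glo reagent is added and luminescence is measured 30 min later.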

[6] = target: Cellular tumor antigen p53 (Homo sapiens) (UniProt P04637); assay: TOX21_p53_BLA_p5_ratio: Tox21 HCT-116 p53 Agonism Beta-lactamase Assay, Ratio, Phase 5 (AID 2283599)
Outline: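 Beta-lactamase reporter ratio (blue 460 nm over green 530 nm, 405 nm excitation) after 2 h CCF4-AM loading, in HCT-116 cells exposed 16 h at 37 C to compounds pinned at 217-fold dilution. Increases relative to DMSO baseline scored.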

[7] = TOX21_p53_BLA_p5_viability: Viability Assessment in the Tox21 HCT-116 p53 Agonism Beta-lactamase Assay, Phase 5 (AID 2283600)
Outline: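 Viability is taken from cellular ATP content, measured by luciferase luminescence in the same wells after the beta-lactamase ratio read. Cells are seeded at 4000 per well and exposed to DMSO-dissolved compounds, diluted 217-fold, for 16 h.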

[8] = target: Cellular tumor antigen p53 (Homo sapiens) (UniProt P04637); assay: TOX21_p53_BLA_p4_ratio: Tox21 HCT-116 p53 Agonism Beta-lactamase Assay, Ratio, Phase 4 (AID 2283601)
Outline: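 Signal is the blue/green (460nm/530nm) ratio of cleaved versus uncleaved CCF4-AM substrate, read after 2 h substrate loading. Cells were HCT116 carrying the p53-responsive beta-lactamase reporter, dosed 16 h at 37C, 5% CO2; CellTiter-Glo measured in parallel.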

Measured: AC50

Sequence of Cellular tumor antigen p53 (Homo sapiens) (P04637 whole entry, looked up): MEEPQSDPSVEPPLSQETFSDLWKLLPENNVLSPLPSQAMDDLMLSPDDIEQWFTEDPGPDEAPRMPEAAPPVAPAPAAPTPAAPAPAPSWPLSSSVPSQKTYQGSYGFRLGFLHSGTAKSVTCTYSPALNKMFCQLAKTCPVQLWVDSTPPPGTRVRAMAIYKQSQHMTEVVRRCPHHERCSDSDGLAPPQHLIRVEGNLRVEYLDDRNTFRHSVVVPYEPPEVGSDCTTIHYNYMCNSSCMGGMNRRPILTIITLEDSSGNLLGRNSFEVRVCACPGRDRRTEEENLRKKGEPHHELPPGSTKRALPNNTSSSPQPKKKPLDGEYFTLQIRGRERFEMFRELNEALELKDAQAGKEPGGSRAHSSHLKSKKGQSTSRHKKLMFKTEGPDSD

CN[C@@]1(c2ccccc2Cl)CCCCC1=O
inactive: all assays above

CCC1(c2cnc[nH]2)Cc2ccccc2C1
inactive: all assays above

CCC1(CC)C(=O)NC(=O)N(C)C1=O
inactive: [1] | [2] | [3] | [4] | [5]

c1ccoc1
not listed: [8]
inactive: all other assays above

C/C(=C\c1csc(C)n1)[C@@H]1C[C@@H]2O[C@]2(C)CCC[C@H](C)[C@H](O)[C@@H](C)C(=O)C(C)(C)[C@@H](O)CC(=O)O1
active: [2] 0.0698 µM | [4] 0.0123 µM | [6] 0.732 µM | [8] 0.0121 µM
inactive: all other assays above

CCOP(=S)(OCC)SC(CCl)N1C(=O)c2ccccc2C1=O (centres undefined)
not listed: [8]
inactive: all other assays above

CCOC(=S)S
inactive: [1] | [2] | [3] | [4] | [5] | [6] | [7] | [8]
active: [4] 86.6 µM

CN[C@H]1C[C@@H](N)[C@H](O)[C@@H](O[C@@H]2O[C@H](CO)[C@H](O)[C@@H]3OC4(O[C@H]23)O[C@H](C(N)CO)[C@H](O)[C@H](O)C4O)[C@@H]1O (some centres undefined)
not listed: [7] | [8]
inactive: all other assays above

O=C(Cl)CCl
inactive: all assays above

OCC(Cl)CCl (centres undefined)
not listed: [8]
inactive: all other assays above

N#CCBr
inactive: [1] | [2] | [3] | [4]

Clc1ccc(CCC(Cn2ccnc2)Sc2c(Cl)cccc2Cl)cc1 (centres undefined)
active: [4] 15.9 µM
inactive: all other assays above

CC(C)N(C(=O)SCC(Cl)=CCl)C(C)C
not listed: [8]
inactive: all other assays above

ClCCOCOCCCl
not listed: [8]
inactive: all other assays above

C[C@@H](Cc1ccccc1)NCCC(c1ccccc1)c1ccccc1
active: [5] 12.5 µM
inactive: all other assays above

O=C(O)CC[N+](=O)[O-]
inactive: all assays above

C#CCN1CC(=O)N(COC(=O)C2C(C=C(C)C)C2(C)C)C1=O (centres undefined)
inactive: [1] | [2] | [3] | [4] | [5]

CC(=O)C=Cc1ccc2c(c1)OCO2
active: [2] 18.1 µM | [4] 62.8 µM | [6] 71 µM | [8] 51.2 µM
inactive: all other assays above

CCCCCCC[CH2][Sn]([Cl])([Cl])[CH2]CCCCCCC
active: [1] 66.6 µM | [2] 67 µM | [3] 57.1 µM | [4] 21.2 µM | [5] 36.5 µM
inactive: [6] | [7] | [8]

BrC(Br)C(Br)(Br)Br
inactive: all assays above

NCC(O)c1ccc(O)cc1 (centres undefined)
inactive: all assays above

S=C=Nc1cccc2ccccc12
active: [2] 38.5 µM | [8] 32.4 µM
inactive: all other assays above

COC(=O)c1cncn1C(C)c1ccccc1 (centres undefined)
not listed: [7] | [8]
inactive: all other assays above

CN[C@@H]1C[C@@H](c2ccc(Cl)c(Cl)c2)c2ccccc21
active: [5] 33.9 µM
inactive: all other assays above

CC[C@H](N)c1ccccc1
inactive: [1] | [2] | [3] | [4] | [5]

— PubChem BioAssay (EPA / NIEHS)
